# TrxR1 substrate – substrates of rat thioredoxin reductase 1 | hit rate 0.01% among 390,000 | AID 588456 | Potency, µM (top dose mostly 114 µM) | O89049 | purified TrxR1 substrate turnover, NADPH consumption readout; further: nearly all actives have a fitted effect of over 50% in size
#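 Rat TrxR1, dispensed at 90 nM, was prereduced with 400 uM NADPH (final) for 5 min at ~22 deg C, then incubated with compound 15 min before 400 uM selenite. A first-read NADPH fluorescence drop versus no-compound background flagged substrates.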
# GALK inh – inhibitors of human galactokinase | P51570 | Purified GALK, Kinase-Glo residual ATP luminescence | Potency, µM (titrated, usually from 57.5 µM), usual class: inhibitors | hit rate 0.007% among 270,000
# Target sequence (P51570 whole entry, looked up): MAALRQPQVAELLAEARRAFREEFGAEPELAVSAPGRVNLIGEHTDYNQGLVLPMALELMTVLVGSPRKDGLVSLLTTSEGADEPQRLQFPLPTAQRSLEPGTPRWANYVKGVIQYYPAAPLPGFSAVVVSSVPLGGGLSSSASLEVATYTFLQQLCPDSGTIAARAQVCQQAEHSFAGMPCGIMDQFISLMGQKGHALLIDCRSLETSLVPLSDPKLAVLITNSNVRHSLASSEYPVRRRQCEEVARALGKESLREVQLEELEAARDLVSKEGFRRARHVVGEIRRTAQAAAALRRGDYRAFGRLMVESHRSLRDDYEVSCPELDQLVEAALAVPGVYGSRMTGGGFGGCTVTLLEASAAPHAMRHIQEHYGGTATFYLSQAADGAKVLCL
#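 Luminescence from leftover ATP (Ultra-Glo luciferase/luciferin) served as read-out after a 1 h room-temperature reaction of 5 nM GALK with 35 uM ATP and 100 uM galactose.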
# FBPA coupling cs – coupling enzyme interference in Giardia aldolase counter-screen | activity change, negative = inhibition, % at 58.2 µM, hits read low | coupling enzyme system counterscreen, AmpLite Red fluorescence | hit rate 0.67% among 290,000 | AID 2472; in the data active means activity change below about -30%
#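 Counterscreen lacking aldolase: glyceraldehyde-3-phosphate coupling-enzyme reagent preincubated 10 min at RT with compound (at 57.5 uM final), then substrate/coupling system with AmpLite Red added; fluorescence read at 525/598 nm after 20 min RT.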
# TrxR1 inh – blocks rat thioredoxin reductase 1. recombinant rTrxR1, NADPH fluorescence consumption, selenite substrate. Potency, µM (top dose mostly 114 µM), most hits filed as inhibitors. hit rate 1% among 390,000; further: nearly all actives have a fitted effect of over 65% in size
#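 Rat TrxR1 (90 nM in the dispensed reagent) was pre-reduced with 400 uM NADPH for 5 min at room temperature, then incubated with compound for 15 min. After 400 uM selenite was added, NADPH fluorescence (Ex 340/Em 450 nm) was followed for 8 min.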
# Gal4-VP16 FLuc – inhibits Gal4-VP16 luciferase reporter, ROR gamma counter-screen | Drosophila S2 Gal4-VP16 UAS-luciferase, luminescence, 20 h | Potency, µM (top dose mostly 53.6 µM), hits mostly inhibitors | hit rate 3.5% among 310,000 | AID 2546;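 further: Gal4-VP16 expression switched on by copper sulfate through the metallothionein promoter; nearly all actives have a fitted effect of over 50% in size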
# RORg inh – blocks mouse ROR gamma transcriptional activity. P51450. Drosophila S2 Gal4-RORgamma UAS-luciferase reporter, 20 h. Potency, µM (highest dose often 53.6 µM), most hits filed as inhibitors. hit rate 5.4% among 310,000; further: nearly all actives have a fitted effect of over 60% in size
#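 Schneider cells (Drosophila), stable Gal4 DBD–ROR gamma + UAS-luc; 1 hr cmpd preincubation; Cu2+ induction 700 uM final; 20 hr ambient; luminescence.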
# Numbers stand for hits; 0 = inactive; ? = inconclusive; - = not tested or not shown; [ ] = dose if it differs, or a comment. This is a sample that favours compounds with a hit; in the whole collection about 5.9% have one here. Unless noted, the call rests on the fitted dose curve; in most records, active means well fitted curve in the direction sought with a large enough effect; inconclusive means small, poorly fitted or top-dose-only effect, or another doubt; inactive means no such curve, though single readings can be large; an effect the other way counts as inactive or inconclusive.
SMILES,TrxR1 substrate,GALK inh,FBPA coupling cs,TrxR1 inh,Gal4-VP16 FLuc,RORg inh
Cc1cnn(C(=S)NCCc2ccccc2)c1,0,0,0,0,?,14µM
O=C1CCN(Cc2nc(-c3ccc(Cl)cc3)no2)CCN1,0,0,0,0,0,0
COc1ccc(CC(=O)NC(=S)Nc2cccc(C)c2)cc1,0[11.4 µM],-,-,0[11.4 µM],-,-
O=c1c2c(nc3c(-c4ccc(Cl)cc4)c[nH]n13)CCCC2,0,0,0,0,6.3µM,2.2µM
CC1(C)OC(c2ccccc2)=C/C(=C\C=N\NC(=O)c2ccncc2)O1,0,0,0,0,0.56µM,0.4µM
O=C(N/N=C/c1ccc(F)cc1)c1ccc(Br)cc1,0,0,0,0,0,?
COc1ccc(NC(=O)C(c2ccccn2)N(C(C)=O)c2ccc(C)cc2)cc1 (stereo not given),0,0,0,0,0,0
CC(C)c1ccc(NC(=O)C2CCCN(S(=O)(=O)c3ccc4[nH]c(=O)oc4c3)C2)cc1 (stereo not given),0,-,-,0,-,-
COc1cccc(OC)c1C(=O)Nc1ccc(Br)c(C(=O)c2ccccc2)c1,0,0,0,0,0,0
Cc1ccc(N(Cc2cc3ccccc3[nH]c2=O)C(=O)c2cccc(Cl)c2)cc1,0,-,-,0,-,-
Cc1cc(Br)ccc1SCC(=O)N1CCN(S(=O)(=O)c2ccccc2)CC1,0,0,-,0,7.08µM,?
Cc1ccc2[nH]c(=O)c(CN(CCCO)Cc3nnnn3Cc3ccco3)cc2c1,0,-,-,28µM,-,-
Cc1cc2cc(C(c3nnnn3Cc3ccccc3)N3CCc4ccccc43)c(=O)[nH]c2cc1C (stereo not given),0,0,-45,0,0,0
O=C1CSC(=S)N1N=Cc1ccc(Cl)s1,0[11.4 µM],-,-,0,-,-
C(=N\Nc1nc(-c2ccccc2)cs1)/c1ccncc1,0[11.4 µM],0,0,0[11.4 µM],0,0
O=C(Nc1ncc(Cc2ccccc2Cl)s1)C1=NCCN1,0,0,0,0,3.16µM,3.98µM
COc1ccc(/C=N/Nc2ncnc3sc4c(c23)CCCC4)cc1OC,0,0,0,0,4µM,3.2µM
CCc1ccc(NC(=O)C(=O)NCC(c2ccc3c(c2)OCO3)N2CCN(C)CC2)cc1 (stereo not given),0,-,-,0,-,-
CCN1C(C(=O)c2ccccc2)=C(OC(=O)COc2ccc(OC)cc2)c2ccccc2S1(=O)=O,0,-,-,12.6µM,-,-
CCc1nc(N2CCN(C(=O)CCl)CC2)c2c3c(sc2n1)CC(C)CC3 (stereo not given),0,0,0,22µM,?,16µM
C/C(=N\Nc1nc(C)c(C)s1)c1ccc([N+](=O)[O-])cc1,0,0,0,0,?,11µM
Cc1nn(-c2ccc(Cl)cc2Cl)c(C)c1C(=O)O,0,0,0,0,0,0
COc1ccc(S(=O)(=O)Nc2ccccc2)cc1,0,-,-,0,-,-
COc1ccc(C(=O)NC(=S)NCc2cccnc2)cc1Br,0,0,0,0,?,?
CCN(C(=O)c1ccco1)c1nnc(-c2cccnc2)s1,0,0,0,0,0,0
SMILES,TrxR1 substrate,GALK inh,FBPA coupling cs,TrxR1 inh,Gal4-VP16 FLuc,RORg inh
CCOC(=O)CNC(=S)n1cnc(N)n1,0,0,0,0,0,7.9µM
c1csc(C2=NNC(=NC3CCCCC3)SC2)c1,0,0,0,0,0,?
N#CC(C#N)=C1C=CC=CN1/C(=C\c1ccco1)C(=O)c1ccccc1,0,0,0,1.6µM,1.8µM,5µM
COC(=O)c1ccc(C2C(Oc3ccc(OC)cc3)C(=O)N2CCc2ccc(F)cc2)cc1 (stereo not given),0,0,0,0,?,?
CCCC(O)(c1ccc(Br)cc1)C(CN1CCOCC1)c1ccc(Cl)cc1 (stereo not given),0,-,0,0,0,0
Cn1cccc1-c1cc(C(=O)N/N=C/C=C/c2ccccc2)[nH]n1,0,0,0,0,?,5µM
COc1ccc(/C=N/NC(=O)CCN2CCN(c3ccccc3)CC2)c(OC)c1OC,0,0,0,0,0,?
COc1cc(SC)ccc1C(=O)Nc1ccc(C)cc1C,0,0,0,0,0,0
Cc1ccc(C)c2sc(N3CCN(C(=O)c4ccco4)CC3)nc12,0,-,-,0,-,-
O=C(NCCc1ccc(Cl)cc1)c1cc(-c2ccccn2)nc2ccccc12,0,0,0,0,?,11µM
Cc1cc(NC(=O)C2CCCC2)n(-c2nc3ccccc3[nH]2)n1,0,0,-,0,1.4µM,0.63µM
Cc1ccn2c(=O)c(NC(=O)c3ccc(Br)o3)c(C)nc2c1,0,-,-,0,-,-
CCOc1ccccc1NC(=O)C(CC(C)C)NC(=O)C1CCCCC1 (stereo not given),0,0,0,0,0,0
Cc1nc(Nc2ccc(S(N)(=O)=O)cc2)oc1C,0,0,0,0,0,0
O=C(NNC(=S)NC1CCCCC1)c1cccs1,0,0,0,0,0,?
Cc1ccccc1-c1cc(C(=O)Nc2nc3c(s2)CCCC3)c2ccccc2n1,0,0,0,0,0,10µM
CCOc1cc(/C=C2\C(=O)N(Cc3ccc(C)cc3)C(C)=C2C(=O)OC)ccc1O,0,-,0,28.2µM,0,0
C[C@@H]1C(SC2Cn3cnc[n+]3C2)=C(C(=O)[O-])N2C(=O)[C@H]([C@@H](C)O)[C@@H]12 (stereo not given in full),-,-,-,-,0,0[10 µM]
CCCCNC(=O)C(CC)Sc1nnc(-c2ccc(F)cc2)c(-c2ccc(F)cc2)n1 (stereo not given),0,-,-,0,-,-
NS(=O)(=O)c1ccc(NC(=S)NCC2CCCO2)cc1 (stereo not given),0,0,0,0,0,0
COc1cc(/C=C2/C(=N)N3C=CSC3=NC2=O)ccc1OCCCOc1cc(C)ccc1C,0,0,-,0,11.2µM,10µM
O=C(C1=C(O)C(=O)N(CCN2CCOCC2)C1c1cccc(O)c1)c1cc2ccccc2o1 (stereo not given),0,0,0,50µM,-,-
CCOC(=O)c1c(C(C)(C)C)oc2ccc(O)cc12,0,0,-,0,16µM,0
NC(=S)N/N=C/c1c(O)ccc2ccccc12,0,-,0,0,4µM,1.1µM
CC(C)N(C(=O)CN1C(=O)NC(c2ccccc2)(c2ccccc2)C1=O)C(C)C,0,0,0,0,0,0
SMILES,TrxR1 substrate,GALK inh,FBPA coupling cs,TrxR1 inh,Gal4-VP16 FLuc,RORg inh
NN(Cc1ccccc1)C(=S)Nc1ccc(Cl)c(Cl)c1,0,0,0,0,?,11.2µM
CCc1cccc(C)c1NC(=S)N(CCOC)C(C)c1ccco1 (stereo not given),0,0,0,0,0,10µM
Cc1sc2nc(-c3ccccn3)[nH]c(=O)c2c1-c1ccccc1,0,0,0,0,4.47µM,1.12µM
CC(=O)N1N=C(c2c(-c3ccccc3)c3cc(Br)ccc3[nH]c2=O)CC1c1ccco1 (stereo not given),0,0,0,50.1µM,0,0
COc1ccc(C(=O)CNc2ccccc2CO)cc1,0,0,0,0,0,0
CCn1c(CCCNC(=O)c2cccs2)nc2ccccc21,0,0,0,0,0,0
